# Experimental data taken from article PMC5540273 (PLoS ONE, 2017).
# Several values for one entry are separate records, joined by “and”; a condition that tells them apart may be missing. Equal entries are not always repeated. Where two headings read alike, the source gives them in different places.
# Assays:
# AAK1 = conditions: concentration: 1 μM, replicates: in singlicate; n = 1
# ABL1-nonphosphorylated = conditions: concentration: 1 μM, replicates: in singlicate, n = 1
# ABL1-phosphorylated = conditions: concentration: 1 μM, replicates: in singlicate, n = 1
# ABL2 = conditions: concentration: 1 μM, replicates: in singlicate, n = 1
# ACVR1B = conditions: concentration: 1 μM, replicates: in singlicate, n = 1
# ACVR1 = conditions: concentration: 1 μM, replicates: in singlicate, n = 1
# ACVR2A = conditions: concentration: 1 μM, replicates: in singlicate, n = 1
# ACVR2B = conditions: concentration: 1 μM, replicates: in singlicate, n = 1
# ACVRL1 = conditions: concentration: 1 μM, replicates: in singlicate, n = 1
# ADCK3 = tested on: T1, ADCK3; conditions: concentration: 1 μM, replicates: in singlicate, n = 1
# T1 construct: gene CABC1
# ADCK4 = conditions: concentration: 1 μM, replicates: in singlicate, n = 1
# AKT1 = conditions: concentration: 1 μM, replicates: in singlicate, n = 1
# AKT2 = conditions: concentration: 1 μM, replicates: in singlicate, n = 1
# AKT3 = conditions: concentration: 1 μM, replicates: in singlicate, n = 1
# ALK = conditions: concentration: 1 μM, replicates: in singlicate, n = 1
# AMPK-alpha1 = tested on: T2, AMPK-alpha1; conditions: concentration: 1 μM, replicates: in singlicate, n = 1
# T2 construct: gene PRKAA1
# 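Further: KINOMEscan kinase panel screen.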
structure (smiles),measurement,setting,value
Cc1nnc(-c2ccc3occ(-c4ccc(C(C)O)cc4)c3c2)o1 (stereo not drawn),%Inh,AAK1,23%
same,%Inh,ABL1-nonphosphorylated,64%
same,%Inh,ABL1-phosphorylated,36%
same,%Inh,ABL2,8%
same,%Inh,ACVR1B,14%
same,%Inh,ACVR1,15%
same,%Inh,ACVR2A,9%
same,%Inh,ACVR2B,27%
same,%Inh,ACVRL1,8%
same,%Inh,ADCK3,0%
same,%Inh,ADCK4,0%
same,%Inh,AKT1,17%
same,%Inh,AKT2,0%
same,%Inh,AKT3,4%
same,%Inh,ALK,0%
same,%Inh,AMPK-alpha1,0%
COC(=O)Nc1nc2cc(Oc3ccc(NC(=O)Nc4cc(F)ccc4F)cc3)ccc2[nH]1.Cl [GW701424],%Inh,AAK1,30%
same,%Inh,ABL1-nonphosphorylated,94.5%
same,%Inh,ABL1-phosphorylated,40%
same,%Inh,ABL2,74%
same,%Inh,ACVR1B,0%
same,%Inh,ACVR1,0%
same,%Inh,ACVR2A,0%
same,%Inh,ACVR2B,0%
same,%Inh,ACVRL1,0%
same,%Inh,ADCK3,7%
same,%Inh,ADCK4,40%
same,%Inh,AKT1,0%
same,%Inh,AKT2,4%
same,%Inh,AKT3,0%
same,%Inh,ALK,28%
same,%Inh,AMPK-alpha1,0%
O=c1cc(N2CCOCC2)nc2n(Cc3cccc(C(F)(F)F)c3)ccn12 [GSK2297543],%Inh,AAK1,0%
same,%Inh,ABL1-nonphosphorylated,0%
same,%Inh,ABL1-phosphorylated,0%
same,%Inh,ABL2,3%
same,%Inh,ACVR1B,0%
same,%Inh,ACVR1,5%
same,%Inh,ACVR2A,0%
same,%Inh,ACVR2B,0%
same,%Inh,ACVRL1,0%
same,%Inh,ADCK3,21%
same,%Inh,ADCK4,16%
same,%Inh,AKT1,0%
same,%Inh,AKT2,0%
same,%Inh,AKT3,15%
same,%Inh,ALK,0%
same,%Inh,AMPK-alpha1,4%
CC(=O)Nc1ccc(COc2ccc(Nc3ccnc4cc(-c5ccccn5)ccc34)cc2)cc1.Cl [GW440148],%Inh,AAK1,13%
same,%Inh,ABL1-nonphosphorylated,35%
same,%Inh,ABL1-phosphorylated,19%
same,%Inh,ABL2,11%
same,%Inh,ACVR1B,0%
same,%Inh,ACVR1,0%
same,%Inh,ACVR2A,0%
same,%Inh,ACVR2B,59%
same,%Inh,ACVRL1,3%
same,%Inh,ADCK3,18%
same,%Inh,ADCK4,26%
same,%Inh,AKT1,0%
same,%Inh,AKT2,15%
same,%Inh,AKT3,0%
same,%Inh,ALK,6%
same,%Inh,AMPK-alpha1,0%
COc1ccc(COc2cc(-n3cnc4ccccc43)sc2C(N)=O)cc1 [GSK1024304],%Inh,AAK1,29%
same,%Inh,ABL1-nonphosphorylated,0%
same,%Inh,ABL1-phosphorylated,0%
same,%Inh,ABL2,15%
same,%Inh,ACVR1B,0%
same,%Inh,ACVR1,0%
same,%Inh,ACVR2A,0%
same,%Inh,ACVR2B,0%
same,%Inh,ACVRL1,0%
same,%Inh,ADCK3,0%
same,%Inh,ADCK4,0%
same,%Inh,AKT1,0%
same,%Inh,AKT2,0%
same,%Inh,AKT3,54%
same,%Inh,ALK,23%
same,%Inh,AMPK-alpha1,26%
CC(C)(CN)c1nc(-c2ccc(Cl)c(O)c2)c(-c2ccncc2)[nH]1.O=C(O)C(F)(F)F [SB-477794],%Inh,AAK1,0%
same,%Inh,ABL1-nonphosphorylated; 1 µM,96.1% and 94.7%
same,%Inh,ABL1-phosphorylated; 1 µM,99.4% and 98.9%
same,%Inh,ABL2; 1 µM,92.4% and 89%
same,%Inh,ACVR1B; 1 µM,87% and 91.7%
same,%Inh,ACVR1; 1 µM,96.5% and 93.4%
same,%Inh,ACVR2A; 1 µM,1% and 25%
same,%Inh,ACVR2B; 1 µM,91.9% and 91%
same,%Inh,ACVRL1; 1 µM,61% and 67%
same,%Inh,ADCK3; 1 µM,7% and 17%
same,%Inh,ADCK4; 1 µM,54% and 35%
same,%Inh,AKT1; 1 µM,5% and 25%
same,%Inh,AKT2; 1 µM,21% and 8%
same,%Inh,AKT3; 1 µM,34% and 100%
same,%Inh,ALK; 1 µM,34% and 16%
same,%Inh,AMPK-alpha1,0%
CC(C)(C)n1cnc2c(N)ncnc21 [SKF-97359],%Inh,AAK1,0%
same,%Inh,ABL1-nonphosphorylated,37%
same,%Inh,ABL1-phosphorylated,0%
same,%Inh,ABL2,1%
same,%Inh,ACVR1B,0%
same,%Inh,ACVR1,0%
same,%Inh,ACVR2A,0%
same,%Inh,ACVR2B,0%
same,%Inh,ACVRL1,0%
same,%Inh,ADCK3,0%
same,%Inh,ADCK4,31%
same,%Inh,AKT1,0%
same,%Inh,AKT2,0%
same,%Inh,AKT3,0%
same,%Inh,ALK,29%
same,%Inh,AMPK-alpha1,0%
[2H]C([2H])(c1cccc(C(F)(F)F)c1C)n1ccn2c(=O)nc(N3CCOCC3)cc12 [GSK2336394],%Inh,AAK1,0%
same,%Inh,ABL1-nonphosphorylated,0%
same,%Inh,ABL1-phosphorylated,0%
same,%Inh,ABL2,17%
same,%Inh,ACVR1B,0%
same,%Inh,ACVR1,0%
same,%Inh,ACVR2A,0%
same,%Inh,ACVR2B,1%
same,%Inh,ACVRL1,31%
same,%Inh,ADCK3,8%
same,%Inh,ADCK4,28%
same,%Inh,AKT1,0%
same,%Inh,AKT2,0%
same,%Inh,AKT3,0%
same,%Inh,ALK,17%
same,%Inh,AMPK-alpha1,0%
N#Cc1ccc(-c2cc(-c3c[nH]nc3-c3ccccn3)ccn2)cc1 [GW693028],%Inh,AAK1,0%
same,%Inh,ABL1-nonphosphorylated,7%
same,%Inh,ABL1-phosphorylated,29%
same,%Inh,ABL2,10%
same,%Inh,ACVR1B,56%
same,%Inh,ACVR1,59%
same,%Inh,ACVR2A,0%
same,%Inh,ACVR2B,40%
same,%Inh,ACVRL1,0%
same,%Inh,ADCK3,0%
same,%Inh,ADCK4,20%
same,%Inh,AKT1,0%
same,%Inh,AKT2,0%
same,%Inh,AKT3,0%
same,%Inh,ALK,25%
same,%Inh,AMPK-alpha1,0%
Cl.Cl.Cl.Fc1ccc(-c2ncn(C3CCNCC3)c2-c2ccnc(Nc3ccccc3)n2)cc1 [SB-238039],%Inh,AAK1,0%
same,%Inh,ABL1-nonphosphorylated; 1 µM,0% and 63%
same,%Inh,ABL1-phosphorylated; 1 µM,31% and 12%
same,%Inh,ABL2; 1 µM,5% and 3%
same,%Inh,ACVR1B; 1 µM,58% and 31%
same,%Inh,ACVR1,16%
same,%Inh,ACVR2A,0%
same,%Inh,ACVR2B; 1 µM,0% and 18%
same,%Inh,ACVRL1; 1 µM,20% and 17%
same,%Inh,ADCK3,0%
same,%Inh,ADCK4; 1 µM,25% and 1%
same,%Inh,AKT1; 1 µM,21% and 0%
same,%Inh,AKT2; 1 µM,10% and 7%
same,%Inh,AKT3; 1 µM,24% and 37%
same,%Inh,ALK; 1 µM,21% and 0%
same,%Inh,AMPK-alpha1; 1 µM,15% and 2%
C[C@@H](Oc1cc(-n2cnc3ccc(NC(=O)NC(C)(C)C)cc32)sc1C(N)=O)c1ccccc1Cl [GSK346294],%Inh,AAK1,15%
same,%Inh,ABL1-nonphosphorylated,0%
same,%Inh,ABL1-phosphorylated,0%
same,%Inh,ABL2,9%
same,%Inh,ACVR1B,0%
same,%Inh,ACVR1,0%
same,%Inh,ACVR2A,0%
same,%Inh,ACVR2B,17%
same,%Inh,ACVRL1,1%
same,%Inh,ADCK3,37%
same,%Inh,ADCK4,31%
same,%Inh,AKT1,0%
same,%Inh,AKT2,3%
same,%Inh,AKT3,0%
same,%Inh,ALK,0%
same,%Inh,AMPK-alpha1,6%
O=C1Cc2cc(Nc3nc(NCc4cccc(S(=O)(=O)C(F)(F)F)c4)ncc3C(F)(F)F)ccc2N1,%Inh,AAK1,8%
same,%Inh,ABL1-nonphosphorylated,0%
same,%Inh,ABL1-phosphorylated,0%
same,%Inh,ABL2,0%
same,%Inh,ACVR1B,0%
same,%Inh,ACVR1,3%
same,%Inh,ACVR2A,0%
same,%Inh,ACVR2B,0%
same,%Inh,ACVRL1,0%
same,%Inh,ADCK3,0%
same,%Inh,ADCK4,2%
same,%Inh,AKT1,0%
same,%Inh,AKT2,1%
same,%Inh,AKT3,0%
same,%Inh,ALK,0%
same,%Inh,AMPK-alpha1,2%
